Out of some 31,000 sequences screened, about 1,400 (4.5%) were called active. This is one part of a sample in which actives are shown more often than they occur. Values without a mark were called inactive.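 Rule for the calls: active = median seed-adjusted z-score above 1 or below -1; inactive = the rest.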
Assay: Novel Modifiers of Survival Motor Neuron (SMN) Protein: Gene Identification via Genome-wide siRNA Screen;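 note: luminescence tracks full-length SMN protein made from the SMN2 reporter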
Details: HEK293T SMN2-luciferase reporter, siRNA knockdown, 72 h; actives lie on both sides
In short: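 HEK293T cells stably carrying an SMN2 promoter/splicing cassette–luciferase reporter were reverse-transfected with 1 pmol siRNA per well (druggable-genome library, 3 siRNAs per gene) and grown 72 h at 37 °C. Luminescence, normalized to negative-control siRNA and log10-transformed, was scored as MAD.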

| Sequence | median seed-adjusted z-score |
| --- | --- |
| GCAGGUACAUGUCUUGUCUTT against SPRY2 | 0.148 |
| GAAGGAGUUUGCACAGAAATT against DHDH | 0.522 |
| GGAAUAUGCAUAUCAUGGATT against LNPEP | -0.386 |
| CGACAUUGCCCUGCUCAAATT against ELA2B | -0.154 |
| UGAGAGCCCUAUUCCAGUATT against UBASH3A | -1.1 (active) |
| CGGACCGGCAGAGAACAAATT against PLA2G10 | 1.07 (active) |
| GGCCCAAGAUCUUCCCUAATT against GPR179 | -0.513 |
| CCACUACGGUGUUCAUGCATT against PPARD | 0.0283 |
| GGGAUGUUCUUAGAAGUUUTT against BIK | 0.0492 |
| CGGUAUGCCUGUGACGACATT against FCER2 | -1.75 (active) |
| GCAGUUGAAUUAUCACAGUTT against UQCRFS1 | -1.28 (active) |
| GCAACAGCUCAAAAACGAATT against UAP1 | 0.0411 |
| GGUGAUGAGUGUUCCUACATT against KCNA4 | -0.634 |
| GGUAUGAGGUUGACUCAUUTT against IFNAR1 | 0.0327 |
| GAACCUCUAUUGUGGACAATT against TMEM1 | -0.191 |
| CUGCUCACCCUUUACAUCATT against KIF12 | 0.0971 |
| CUCACCUACUGGAACCUGATT against ZBED4 | -0.553 |
| CAUUCGUUCUUACAAGGAATT against FMNL3 | 0.481 |
| GGAGGGACAAGAUCAACAATT against USF2 | 0.352 |
| GGCUGUCUGCUGUACGAGATT against NEK6 | -0.674 |
| AGACCUGCGUGGUGCACUATT against FKBP1A | 0.113 |
| CCACUUCAAGAAAACUUCATT against ZSCAN22 | 0.277 |

| Sequence | median seed-adjusted z-score |
| --- | --- |
| CUGUAGAACUAGUCCUUAUTT against PRKRIR | 0 |
| AGCUCUACAUUGGCGAUGATT against DUPD1 | -0.406 |
| GCAGCUUAGGAACAGCAGATT against THOC4 | -1.54 (active) |
| CUAUGUCGUUGAAAACCAUTT against KCNE1 | -0.347 |
| GACUGAUGCUUUGACUGAATT against NPTX2 | 0.0558 |
| GGAUCUUGAAUUCAACUAUTT against TLR8 | 0 |
| AGAUUAAGGAUAUGGAUGATT against CHRNA9 | -0.454 |
| GCUCAACUCUCAUUCGGCATT against ZNF550 | 0.131 |
| CACUAUCAGUUGGAACAGATT against CD36 | -0.000845 |
| ACAUCAUGAGGAAUGCUAUTT against UCP3 | 1.23 (active) |
| CACUCAGACGGGACGUUCATT against SCT | -0.454 |
| GAGUUUCUGUCCAAACUGATT against IL17RA | -1.29 (active) |
| CCGUUAGACCAGAACGGAATT against MGA | 0.0136 |
| CCAUCGGACUGACAGUGAATT against COPZ1 | -1.02 (active) |
| GGCCUACAACGAAAGUGAATT against CAMKK1 | 0 |
| GGAUGGACUUUAUCCAGCATT against TM7SF4 | 0.0246 |
| CACCGACAAUAUAAAGGAATT against SLC25A32 | -0.299 |
| CAGCUGAUGCGGACCAAGATT against RASSF4 | 0.29 |
| CAUUCAGCUUGUCACGUCATT against THOC4 | -1.54 (active) |
| CAAGCUUGUUAACAUCAAATT against NPVF | 0.588 |
| CUAUAGGUUUUAUAGCAUUTT against LIPA | 0.535 |
| CAAGGUGUUUUACCUGAAATT against YWHAH | -0.125 |

| Sequence | median seed-adjusted z-score |
| --- | --- |
| GGUAGACUGUCAUCGUGAATT against RAD50 | 0.266 |
| CCUCGAUAUUUUAACCUUUTT against EID2 | -1.04 (active) |
| GUGUAGACAUAGUCUAAAATT against ZNF532 | -0.0289 |
| GCGUGGAAAUUGUACCCGUTT against MBNL3 | -0.189 |
| GGAUGUCUAGAUUACAUUUTT against PDE12 | 0.422 |
| GGACUCUACCUGACAGAAATT against CAPN13 | 0.208 |
| GGACAAAGACUGUCGCCUATT against DHX35 | -0.066 |
| UGAACCUUGUGAUAGAUGATT against SNRPG | -3.09 (active) |
| GGAGGAACUCGAAUCAUUUTT against EIF4EBP2 | 0.517 |
| GGUCAAUUCAGUGAAGAUATT against ARL8B | -0.477 |
| GGAAUUCCUUUAAUGACGATT against RYR3 | 0 |
| UCCUCUAAAAAUUACAGUATT against TUBB2A | 1.03 (active) |
| GAUUGAAACUGACAAGACATT against DLST | 1.16 (active) |
| ACACCAGGGUUGUCUACAATT against LCAT | 0.526 |
| GAGACUAUAUCUACAUGAATT against SLITRK3 | -0.564 |
| CAUCCUGCAGAGUAUCUAATT against EPHA5 | -0.00876 |
| GCUCGGCAUCUGUUGGUUATT against SIRT3 | -0.341 |
| ACAACGUGGUGAGAUGCAATT against LOXL1 | 0.0435 |
| CAACGAUCCCUGUACCAGUTT against GABBR2 | -0.038 |
| GUUUCUGAUUUAAUAGACATT against ZNF781 | 0.0307 |
| GGAAGAGACUUUGUCCACATT against BIRC7 | -1.44 (active) |
| CUAGUUUGUUGCAAAAUAATT against CDKN2C | -0.0789 |

| Sequence | median seed-adjusted z-score |
| --- | --- |
| GCAUGUAAGAAUCCACAAUTT against ZNF187 | 0.419 |
| AGAGGUUUGGCAGAAAUACTT against NPFF | -0.631 |
| GCACCAUAGUGACACUGAATT against IFNAR2 | -0.219 |
| GCCUUCUACACUUACAUGATT against EVX1 | 1 (active) |
| GAUCUGUGCUAUACUGACATT against EFTUD2 | -1.25 (active) |
| GAUCAAGACUCUGCGCCUATT against HAND1 | 0.161 |
| CAAGAACUCGGAUAAUGAUTT against IL2RG | -0.155 |
| CCAGACCUCAUGUCACAGATT against ZNF777 | 0.128 |
| GCUGCUCACUGUUUCAUGATT against PRSS36 | 0.589 |
| GAUGAUUCAGGUAAAAUAATT against CETN3 | -0.0815 |
| CCACCUUACUUUCCUGAAUTT against TMEM171 | 0.278 |
| GAUCAUGCGUAACUACAGUTT against JUP | 0.15 |
| GCAUCUACAUGACCAACCUTT against GPR35 | -1.46 (active) |
| GGACAACAUUUGACACCAATT against APOBEC2 | 0.232 |
| GGUUCUUGCUUACACUCUUTT against ESSPL | 0.328 |
| GAACCUCUCUGAAACUGCUTT against PBLD | -0.0809 |
| CUACCAGGCUUAAUAGGAATT against GFM2 | 0.26 |
| GUCGAGUUGUAUCGCAUUATT against COX4I1 | -0.39 |
| CAGUUGAUUUAAGAGGUAATT against PRPF4B | -2.29 (active) |
| GCUCAAUUGUCGAUCUUUATT against ERO1LB | 0.565 |
| CAUUAUCGAUACUAUGUAATT against PSMD6 | -1.03 (active) |
| CUCUACCCGUGCUAUAUAATT against TIGD1 | 0.224 |

| Sequence | median seed-adjusted z-score |
| --- | --- |
| GCGUUAUCCUCGUACCUUUTT against STC2 | -0.00039 |
| CGCUGAUACUAACAAUUGATT against AOX1 | -0.0717 |
| CAAAGAUUCUGACUGAUGATT against GPATCH4 | -0.519 |
| CUGUUGCACUUCACAUUUUTT against TRIP13 | 1 (active) |
| AUAUAACACUUCUACUCUUTT against CMA1 | -0.0475 |
| GGCUAUAUCGUCACAAUGATT against ABCA4 | -1.09 (active) |
| GGUUGUAGAGUUGAAAGUUTT against UBE2O | 0.125 |
| CAGUGAAUAUGGAACCGGATT against CHD3 | 0.589 |
| CAUCGAAUCCUUACCCGAATT against AASDHPPT | 0.64 |
| ACAGCUCCGUGUUGACUCATT against FOXG1 | 0.749 |
| UGGGAGAAGUACAACAAUATT against FAM12A | 0.08 |
| GUGUCGUCGUAGAAAGAGATT against WEE1 | -4.05 (active) |
| CCAAGAACCCGGAGAAGUATT against EXOC7 | -0.231 |
| GGACUUGAGAGAUCUCUUUTT against DAB1 | 0.307 |
| GCAUCACCAUCCUUCCGCATT against BACE1 | -0.537 |
| GGUUGACUCAGAUACUACATT against CENPE | 0.298 |
| GAGAGUGCCUUACACCAAATT against HOXD13 | 0.116 |
| GCAGGUACAUCUCGCCUGATT against ENO1 | 0.0766 |
| CGUAAAACCCAUCAAGUUUTT against B3GALNT1 | 0.128 |
| CCAACUACCUGAACGAUGATT against U2AF2 | 2.14 (active) |
